Laboratory results taken from PubChem BioAssay (Tox21).
Values joined by “and” are separate entries in the source; they are usually repeats but may differ in a detail not shown here. Equal entries are not always repeated. A number with no mark means an inactive call. Records with an inconclusive call do not appear. Entries that show only a call come without a potency. Active and inactive are the calls of the source. Unless noted, calls follow the shape of the dose curve; as a rule, active = well fitted curve in the direction sought with a large enough effect in the repeat runs; inconclusive = weak or mixed curves; inactive = no such curve, though single readings can be large; an effect the other way counts as inactive or inconclusive.

What was measured:
[1] = molecular target: Nuclear receptor subfamily 1 group I member 3 (Homo sapiens) (UniProt Q14994); assay: qHTS assay to identify small molecule agonists of the constitutive androstane receptor (CAR) signaling pathway (AID 1224839);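 also: HepG2 cells stably carrying human CAR and a CYP2B6 luciferase reporter; nearly all actives have a fitted effect of over 15% in size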
In short: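 HepG2 cells stably expressing hCAR and a CYP2B6-2.2kb luciferase reporter were treated with compounds at 15 concentrations plus 0.75 uM PK11195 (final) for 24 h at 37 C; luminescence was read after ONE-Glo addition.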

[2] = qHTS assay to identify small molecule antagonists of the estrogen related receptor signaling pathway with the pleiotropic PPARgamma coactivator (PGC) from Tox21 10K library (AID 1224841; call rule not given here; also: actives are mostly falling curves and most rising ones were filed inactive; nearly all actives have a fitted effect of over 50% in size; also: potency is read from the fitted curve at half-maximal effect)
In short: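 One-Glo luminescence, measured after half an hour at room temperature, quantified reporter output of PGC/ERR cells. These had been plated at 2,000 per well, incubated 6 h, dosed with compounds in DMSO, then kept 18 h at 37 C.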

[3] = qHTS assay to identify small molecule agonists of the estrogen related receptor signaling pathway with the pleiotropic PPARgamma coactivator (PGC) from Tox21 10K library (AID 1224842); also: nearly all actives have a fitted effect of over 15% in size
In short: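 PGC/ERR reporter cells (NTP line) were seeded 2,000 per well, rested 6 h at 37 C/5% CO2, then pin-dosed with compounds in DMSO for 18 h at 37 C; luciferase read by One-Glo luminescence after 30 min at room temperature.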

[4] = molecular target: Thyrotropin receptor (Homo sapiens) (UniProt P16473); assay: qHTS assay to identify small molecule agonists of the thyroid stimulating hormone receptor (TSHR) signaling pathway (AID 1224843; calls by dose curve; also: nearly all actives have a fitted effect of over 45% in size)
In short: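 Using 15 concentrations per compound in triplicate, cAMP production was monitored in TSHR-HEK293 cells after 30 min compound incubation at RT; HTRF reagents followed, with fluorescence intensity recorded after 1 h.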

[5] = qHTS assay to identify small molecule agonists of H2AX (AID 1224845; active = well fitted activation curve with a large enough effect in the signal ratio in the repeat runs, not every such curve was filed as active; the % refers to the signal ratio; also: potency is read from the fitted curve at half-maximal effect)
In short: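 Wild-type CHO-K1 cells plated overnight, then exposed 3 hr at 37C to compounds at 15 concentrations (0.76% DMSO). Lysed, then HTRF anti-pH2AX(S139)-cryptate/anti-H2AX-d2 detection after 24 hr at room temperature; emissions 665 and 620 nm.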

[6] = qHTS assay to identify small molecule agonists of the hypoxia (HIF-1) signaling pathway (AID 1224846; active = well fitted activation curve with a large enough effect in the signal ratio in the repeat runs, not every such curve was filed as active; the % refers to the signal ratio)
In short: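 ME-180 HRE-bla reporter cells; compounds in DMSO, 17 h at 37C; read-out beta-lactamase via CCF4-AM FRET.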

[7] = qHTS assay to identify small molecule agonists of H2AX - cell viability counter screen (AID 1224847; calls by dose curve; also: nearly all actives have a fitted effect of over 30% in size; also: potency is read from the fitted curve at half-maximal effect)
In short: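 Wild-type CHO-K1 cells (10% FBS medium) were plated overnight at 37C, exposed to compounds at 15 concentrations for 3 hr at 37C (0.76% DMSO final), and viability was read as CellTiter-Glo luminescence after 30 min at room temperature.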

[8] = qHTS assay to identify small molecule antagonists of the estrogen related receptor (ERR) signaling pathway from Tox21 library (AID 1224848); also: nearly all actives have a fitted effect of over 50% in size; also: potency is read from the fitted curve at half-maximal effect
In short: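 Tox21 10K compounds in DMSO tested for ERR pathway antagonism in NTP's ERR cell line; 18 h, 37 C exposure; ONE-Glo luminescence.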

[9] = qHTS assay to identify small molecule agonists of the estrogen related receptor (ERR) signaling pathway from Tox21 library (AID 1224849; calls by dose curve; also: nearly all actives have a fitted effect of over 15% in size); settings: ERR reporter cell line, ONE-Glo luciferase, 18 h; at 92.4 µM (top of the series) unless noted
In short: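 Luciferase activity in ERR pathway reporter cells served as the agonist readout; exposure lasted 18 h at 37 C, with ONE-Glo detection after 30 min at room temperature.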

[10] = qHTS RealTime-Glo MT Cell Viability Assay in HepG2 cells - 24 hour (AID 1224867); also: nearly all actives have a fitted effect of over 50% in size; also: potency is read from the fitted curve at half-maximal effect
In short: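 qHTS, HepG2, 600 cells/well, RealTime-Glo (NanoLuc + prosubstrate) added with cells; 5 h preincubation; DMSO compound addition; 37 C; luminescence at 0/8/16/24/32/40 h.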

[11] = qHTS RealTime-Glo MT Cell Viability Assay in HEK293 cells - 32 hour (AID 1224868); also: nearly all actives have a fitted effect of over 50% in size; also: potency is read from the fitted curve at half-maximal effect
In short: (§1)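 Assay medium contained NanoLuc luciferase plus cell-permeant prosubstrate, added with HEK293 cells at 600 cells/well. After 5 h at 37 C/5% CO2 compounds were added; plates stayed at 37 C for 40 h with serial luminescence reads.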

[12] = A CellTox Green Cytotoxicity Assay to monitor cytotoxicity in HEK293 cells - 0 hour (AID 1224869); also: nearly all actives have a fitted effect of over 50% in size
In short: (§2)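 Real-time, in one plate: 600 HEK293 cells/well with dead-cell DNA dye, pinned compound after 5 h, 37 C incubation over 40 h; viable cells give no appreciable fluorescence.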

[13] = qHTS RealTime-Glo MT Cell Viability Assay in HepG2 cells - 40 hour (AID 1224870); also: nearly all actives have a fitted effect of over 50% in size; also: potency is read from the fitted curve at half-maximal effect
In short: (§3)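 HepG2 cells mixed with RealTime-Glo MT reagents (NanoLuc plus cell-permeant prosubstrate) were seeded at 600 cells/well, incubated 5 h at 37 C/5% CO2, then pinned with compounds in DMSO; nonlytic luminescence tracked viability during 40 h treatment.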

[14] = A CellTox Green Cytotoxicity Assay to monitor cytotoxicity in HEK293 cells - 40 hour (AID 1224871); also: nearly all actives have a fitted effect of over 45% in size; also: potency is read from the fitted curve at half-maximal effect
In short: as §2

[15] = qHTS RealTime-Glo MT Cell Viability Assay in HEK293 cells - 16 hour (AID 1224872); also: nearly all actives have a fitted effect of over 50% in size; also: potency is read from the fitted curve at half-maximal effect
In short: as §1

[16] = qHTS RealTime-Glo MT Cell Viability Assay in HepG2 cells - 8 hour (AID 1224873); also: nearly all actives have a fitted effect of over 55% in size; also: potency is read from the fitted curve at half-maximal effect
In short: as §3

[17] = qHTS assay to identify small molecule agonists of the hypoxia (HIF-1) signaling pathway - cell viability counter screen (AID 1224844; calls by dose curve; also: nearly all actives have a fitted effect of over 50% in size; also: potency is read from the fitted curve at half-maximal effect)
In short: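 In this counter screen, HRE-bla ME-180 cell viability after 17 hrs of compound exposure at 37C was read by CellTiter-Glo luminescence, multiplexed with the beta-lactamase reporter measurement.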

[18] = qHTS assay to identify small molecule antagonists of the estrogen related receptor signaling pathway with the pleiotropic PPARgamma coactivator (PGC) from Tox21 10K library - cell viability counter screen (AID 1224840; active = well fitted cell-killing curve with a large enough effect in the repeat runs, not every such curve was filed as active; also: nearly all actives have a fitted effect of over 40% in size; also: potency is read from the fitted curve at half-maximal effect)
In short: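 Readout: fluorescence intensity from CellTiter-Fluor after 30 min at 37 C/5% CO2. Preceded by 17.5 h treatment of PGC/ERR cells with DMSO-dissolved compounds, added 6 h post-seeding.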

Chain of Nuclear receptor subfamily 1 group I member 3 (Homo sapiens) (Q14994 whole entry, looked up): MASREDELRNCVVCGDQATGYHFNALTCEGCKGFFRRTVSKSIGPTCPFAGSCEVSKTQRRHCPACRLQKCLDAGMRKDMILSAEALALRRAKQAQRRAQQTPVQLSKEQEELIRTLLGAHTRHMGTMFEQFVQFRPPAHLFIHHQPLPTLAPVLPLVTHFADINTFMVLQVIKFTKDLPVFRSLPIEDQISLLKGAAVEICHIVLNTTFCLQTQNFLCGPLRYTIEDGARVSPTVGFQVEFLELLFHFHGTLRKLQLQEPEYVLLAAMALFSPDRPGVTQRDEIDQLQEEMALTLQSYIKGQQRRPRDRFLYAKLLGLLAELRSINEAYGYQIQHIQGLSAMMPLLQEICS
Chain of Thyrotropin receptor (Homo sapiens) (P16473 whole entry, looked up): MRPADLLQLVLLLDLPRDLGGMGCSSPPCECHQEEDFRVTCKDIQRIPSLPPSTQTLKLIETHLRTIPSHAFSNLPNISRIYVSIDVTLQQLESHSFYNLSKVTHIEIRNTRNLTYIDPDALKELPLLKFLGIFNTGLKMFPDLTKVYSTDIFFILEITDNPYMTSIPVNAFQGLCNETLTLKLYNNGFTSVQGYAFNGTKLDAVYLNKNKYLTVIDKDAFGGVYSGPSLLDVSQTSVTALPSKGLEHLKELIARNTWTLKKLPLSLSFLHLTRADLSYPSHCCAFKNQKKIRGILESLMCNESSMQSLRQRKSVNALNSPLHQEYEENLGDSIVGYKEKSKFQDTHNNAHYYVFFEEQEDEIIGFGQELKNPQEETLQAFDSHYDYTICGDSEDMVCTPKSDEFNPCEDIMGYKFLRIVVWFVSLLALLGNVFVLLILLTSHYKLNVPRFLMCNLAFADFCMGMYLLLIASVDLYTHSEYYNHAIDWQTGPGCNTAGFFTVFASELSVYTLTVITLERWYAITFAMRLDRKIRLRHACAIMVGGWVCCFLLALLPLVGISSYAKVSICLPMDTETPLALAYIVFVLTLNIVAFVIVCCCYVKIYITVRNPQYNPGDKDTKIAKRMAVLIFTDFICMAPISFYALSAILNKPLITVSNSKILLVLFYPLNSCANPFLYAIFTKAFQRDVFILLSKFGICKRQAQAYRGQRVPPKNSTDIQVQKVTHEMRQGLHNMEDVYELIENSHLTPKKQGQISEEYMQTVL

With COc1ccc2sc(C(=O)Nc3nnn[nH]3)c(OC(C)C)c2c1 the Potency [1] was “inactive”, the Potency [2] was 24.2 µM (active) and the Potency [3] was “inactive”. The Potency [4] was “inactive”, the Potency [5] was “inactive” and the outcome [6] was “inactive”. The Potency [7] was “inactive”, the Potency [8] was 24.2 µM (active) and the activity change, positive = activation [9] was -42.5%. The Potency [10] was “inactive”, the Potency [11] was 27.4 µM (active) and the Potency [12] was “inactive”. For the same compound, the Potency [13] was “inactive”, the Potency [14] was “inactive” and the Potency [15] was “inactive”. For the same compound, the Potency [16] was “inactive”.
In the case of Clc1ccc(C(Cn2ccnc2)OCc2c(Cl)cccc2Cl)c(Cl)c1 (centres undefined), the Potency [3] was “inactive”, the Potency [17] was 23.9 µM (active) and the Potency [8] was 26.6 µM (active). The activity change, positive = activation [9] was -58.8% [at 42.5 µM], the Potency [11] was 16.9 µM (active) and the Potency [12] was “inactive”. For the same compound, the Potency [13] was “inactive”.
For CCN(CC)CCOc1ccc(C(O)(Cc2ccc(Cl)cc2)c2ccc(C)cc2)cc1 (centres undefined), the Potency [3] was “inactive”, the Potency [4] was “inactive” and the Potency [5] was 49.2 µM (active). For the same compound, the outcome [6] was “inactive”, the Potency [8] was 29.8 µM (active) and the activity change, positive = activation [9] was -61% [at 42.5 µM]. For the same compound, the Potency [10] was 23.9 µM (active), the Potency [13] was 15.1 µM (active) and the Potency [14] was 23.9 µM (active).
For O=C1NC2CCCCN2C12CCN(CCCN1c3ccccc3CCc3ccc(Cl)cc31)CC2 (centres undefined), the Potency [1] was “inactive”, the Potency [2] was 10.6 µM (active) and the Potency [3] was “inactive”. For the same compound, the Potency [17] was “inactive”, the outcome [6] was “inactive” and the Potency [8] was 23.7 µM (active). The activity change, positive = activation [9] was -64.1% [at 42.5 µM], the Potency [10] was 23.9 µM (active) and the Potency [11] was 9.52 µM (active). The Potency [12] was “inactive”, the Potency [13] was 23.9 µM (active) and the Potency [15] was 8.49 µM (active).
In the case of NC(=O)c1nc(-c2cccc(-c3cc(F)ccc3OCC(F)(F)C(F)(F)F)c2)n[nH]1, the Potency [2] was 24.3 µM (active), the Potency [3] was “inactive” and the Potency [4] was “inactive”. The Potency [5] was “inactive”, the Potency [7] was 101 µM (active) and the Potency [8] was 17.2 µM (active). For the same compound, the Potency [10] was “inactive”, the Potency [12] was “inactive” and the Potency [16] was “inactive”.
For COC(=O)C1=C(C)NC(C)=C(C(=O)OCCCN2CCC(c3ccccc3)(c3ccccc3)CC2)C1c1cccc([N+](=O)[O-])c1 (centres undefined), the Potency [18] was 26.6 µM (active), the Potency [2] was 10.6 µM (active) and the Potency [3] was “inactive”. The Potency [17] was 21.3 µM (active), the Potency [5] was “inactive” and the Potency [8] was 10.6 µM (active). For the same compound, the activity change, positive = activation [9] was -67.7% [at 42.5 µM], the Potency [11] was 10.7 µM (active) and the Potency [12] was “inactive”. The Potency [14] was “inactive” and the Potency [15] was 9.52 µM (active).
For COc1cc(C=C2CCC/C(=C\c3ccc(O)c(OC)c3)C2=O)ccc1O, the Potency [1] was “inactive”, the Potency [2] was 11.9 µM (active) and the Potency [3] was “inactive”. For the same compound, the Potency [4] was “inactive”, the Potency [8] was 8.41 µM (active) and the activity change, positive = activation [9] was -63.1% [at 42.5 µM]. For the same compound, the Potency [11] was 23.9 µM (active), the Potency [12] was “inactive” and the Potency [15] was 21.3 µM (active). The Potency [16] was “inactive”.
With CC(NCCC(c1ccccc1)c1ccccc1)c1ccccc1 (centres undefined) the Potency [1] was “inactive”, the Potency [17] was “inactive” and the Potency [10] was 21.3 µM (active). For the same compound, the Potency [11] was 19 µM (active), the Potency [12] was “inactive” and the Potency [13] was 21.3 µM (active). The Potency [14] was 21.3 µM (active), the Potency [15] was 21.3 µM (active) and the Potency [16] was 21.3 µM (active).
For CCc1c(C(=O)O)c(=O)cnn1-c1ccc(Cl)cc1, the Potency [18] was “inactive”, the Potency [2] was “inactive” and the Potency [3] was “inactive”. For the same compound, the Potency [4] was “inactive”, the Potency [17] was “inactive” and the Potency [5] was “inactive”. The outcome [6] was “inactive”, the Potency [7] was “inactive” and the Potency [8] was “inactive”. The activity change, positive = activation [9] was 3.84%, the Potency [10] was “inactive” and the Potency [11] was “inactive”. For the same compound, the Potency [12] was “inactive”, the Potency [13] was “inactive” and the Potency [14] was “inactive”. For the same compound, the Potency [15] was “inactive” and the Potency [16] was “inactive”.
With CC1(C)C(=O)N(CO)C(=O)N1CO the Potency [18] was “inactive”, the Potency [4] was “inactive” and the Potency [5] was “inactive”. The outcome [6] was “inactive”, the Potency [7] was “inactive” and the Potency [10] was “inactive”. For the same compound, the Potency [12] was “inactive”, the Potency [15] was “inactive” and the Potency [16] was “inactive”.
For CCCCC(CC)COC(=O)c1ccc(O)cc1 (centres undefined), the Potency [18] was “inactive”, the Potency [4] was “inactive” and the Potency [17] was 49 µM (active). The Potency [5] was “inactive”, the Potency [10] was “inactive” and the Potency [12] was “inactive”. For the same compound, the Potency [13] was “inactive”, the Potency [14] was 43.5 µM (active) and 21.9 µM (active) and the Potency [15] was 54.7 µM (active). The Potency [16] was “inactive”.
